Reference: PubChem BioAssay (Tox21)
A number with no mark means an inactive call. Inconclusive results are not listed. Entries that show only a call come without a potency. Activity calls are given as the source filed them. Unless noted, calls come from the whole dose curve; as a rule, active = well fitted curve in the direction sought with a large enough effect in the repeat runs; inconclusive = weak or mixed curves; inactive = no such curve, though single readings can be large; an effect the other way counts as inactive or inconclusive.

Key:
[1] = qHTS assay for small molecule agonists of the p53 signaling pathway (AID 651631; calls by dose curve; note: nearly all actives have a fitted effect of over 15% in size)
In short: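 Beta-lactamase reporter activity under p53 response elements was quantified in HCT-116 cells by FRET fluorescence, following 16 h incubation with test compounds at 37 °C and 2 h substrate development at room temperature.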

[2] = qHTS assay for small molecules that induce genotoxicity in human embryonic kidney cells expressing luciferase-tagged ATAD5 (AID 651632); note: nearly all actives have a fitted effect of over 15% in size
In short: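 Luminescence read-out: after 16 hr compound exposure at 37C, ATAD5-luciferase HEK293T cells received Amplite, 30 min RT, then CCD imaging. A rise in signal marks genotoxic stress.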

[3] = qHTS assay for small molecule agonists of the p53 signaling pathway - cell viability (AID 651633; calls by dose curve;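 note: p53RE-bla HCT reporter cells with a stable beta-lactamase p53 reporter; series mostly up to about 83 µM; nearly all actives have a fitted effect of over 30% in size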)
In short: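 Viability counter-read: CellTiter-Glo luminescence (30 min, room temperature) in the same p53RE-bla plates. These plates had been exposed to compounds for 16 h at 37 C.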

[4] = qHTS assay for small molecules that induce genotoxicity in human embryonic kidney cells expressing luciferase-tagged ATAD5 - cell viability (AID 651634; calls by dose curve; note: nearly all actives have a fitted effect of over 25% in size)
In short: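 HEK293T ATAD5-luc cells, 2,000/well; compound 15.5 hr, 37C/5% CO2; CellTiter-Fluor 30 min, 37C; fluorescence read.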

[5] = qHTS assay for small molecule disruptors of the mitochondrial membrane potential - cell viability (AID 720634; calls by dose curve;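 note: human HepG2 liver cancer cells; series mostly up to about 83 µM; nearly all actives have a fitted effect of over 20% in size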)
In short: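 Luminescence from CellTiter-Glo (ATP content) gave viability in HepG2 cells, read in the same wells as the MMP dye assay after 1 hr compound exposure at 37 C.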

[6] = qHTS assay for small molecule disruptors of the mitochondrial membrane potential (AID 720635); note: potency is the fitted concentration of half-maximal effect
In short: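 Mitochondrial membrane potential tracked with Mito-MPS dye, red aggregates (ex 540/em 590 nm) against green monomers (ex 490/em 535 nm). Compound treatment 1 hr at 37C, dye 30 min in HepG2.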

[7] = qHTS assay to test for compound auto fluorescence at 590 nm (red) in HepG2 cells (AID 720674)
In short: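 Red autofluorescence (Ex/Em 540/590 nm, Rose Bengal sodium equivalents) was measured in HepG2 cells, 2,000 per well in MEM plus 10% FBS, plated overnight at 37 C. Readings were taken 1 hr after adding 23 nL compound or DMSO, at 37 C and 5% CO2.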

[8] = qHTS assay to test for compound auto fluorescence at 535 nm (green) in HepG2 cells (AID 720675)
[9] = qHTS assay to test for compound auto fluorescence at 460 nm (blue) in HEK293 cells (AID 720678)
In short: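 After cell attachment (4-5 hr, 37C), compounds were pinned onto HEK293 monolayers in 10% dialyzed FBS medium. The blue channel (405/460 nm) was read following overnight culture. Equivalency was calculated against triamterene.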

[10] = qHTS assay to test for compound auto fluorescence at 590 nm (red) in HEK293 cells (AID 720679)
In short: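 Plates of HEK293 cells (10% dialyzed FBS) are treated with 23 nL compound or DMSO vehicle after a 4-5 hr attachment period, incubated overnight at 37C, and read for red fluorescence at 540/590nm.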

[11] = qHTS assay to test for compound auto fluorescence at 535 nm (green) in HEK293 cells (AID 720680)
[12] = qHTS assay to test for compound auto fluorescence at 460 nm (blue) in HEK293 cell free culture (AID 720681)
In short: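 Blue fluorescence (Ex 405/Em 460 nm, triamterene-equivalent) was read immediately after pin transfer of compound or DMSO into medium (DMEM, 10% FBS) without cells.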

[13] = qHTS assay to test for compound auto fluorescence at 535 nm (green) in HEK293 cell free culture (AID 720682)
In short: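 Each library compound, or DMSO control, is added by pintool to medium alone, comprising DMEM and 10% FBS. Emission at 535 nm following 485 nm excitation is quantified against fluorescein.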

[14] = qHTS assay to test for compound auto fluorescence at 590 nm (red) in HEK293 cell free culture (AID 720683)
In short: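 Red-channel autofluorescence of compounds in culture medium (DMEM, 10% FBS), no cells, measured at 540/590 nm. Rose Bengal sodium is the reference fluorophore for equivalence.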

[15] = qHTS assay to test for compound auto fluorescence at 590 nm (red) in HepG2 cell free culture (AID 720684)
In short: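 No cells present: MEM + 10% FBS only. Compound pinned in, red label read (540/590 nm). Activity = fluorescence equivalent to Rose Bengal sodium.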

[16] = qHTS assay to test for compound auto fluorescence at 460 nm (blue) in HepG2 cell free culture (AID 720685)
In short: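 Cell-free plates of MEM plus 10% FBS received 23 nL compound or DMSO vehicle; blue-channel (405/460 nm) intensity scored against triamterene as reference fluorophore.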

[17] = qHTS assay to test for compound auto fluorescence at 535 nm (green) in HepG2 cell free culture (AID 720686)
[18] = qHTS assay to test for compound auto fluorescence at 460 nm (blue) in HepG2 cells (AID 720687)
In short: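 Blue-channel autofluorescence (Ex/Em 405/460 nm, triamterene-equivalent) was measured after 1 hr compound exposure at 37 C, 5% CO2. Cells were HepG2, plated overnight at 37 C in MEM plus 10% FBS.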

[19] = molecular target: Glucocorticoid receptor (Homo sapiens) (UniProt P04150); experiment: qHTS assay to identify small molecule agonists of the glucocorticoid receptor (GR) signaling pathway (AID 720691; active = well fitted activation curve with a large enough effect in the signal ratio in the repeat runs, not every such curve was filed as active; the % refers to the signal ratio)
In short: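 HeLa GR-bla reporter line; cells pre-incubated 4 h, compound in DMSO 18 h at 37 C; LiveBLAzer B/G FRET substrate 2 h RT; fluorescence intensity read-out.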

[20] = molecular target: Glucocorticoid receptor (Homo sapiens) (UniProt P04150); experiment: qHTS assay to identify small molecule antagonists of the glucocorticoid receptor (GR) signaling pathway (AID 720692; active = well fitted inhibition curve with a large enough effect in the signal ratio in the repeat runs, not every such curve was filed as active; the % refers to the signal ratio)
In short: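 Read-out: beta-lactamase FRET substrate fluorescence, 2 h at room temperature, in HeLa cells stably carrying a GRE-driven bla reporter. Compounds were co-incubated with 5 nM dexamethasone agonist (final) for 18 h at 37 C.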

Glucocorticoid receptor (Homo sapiens), sequence (P04150 whole entry, looked up): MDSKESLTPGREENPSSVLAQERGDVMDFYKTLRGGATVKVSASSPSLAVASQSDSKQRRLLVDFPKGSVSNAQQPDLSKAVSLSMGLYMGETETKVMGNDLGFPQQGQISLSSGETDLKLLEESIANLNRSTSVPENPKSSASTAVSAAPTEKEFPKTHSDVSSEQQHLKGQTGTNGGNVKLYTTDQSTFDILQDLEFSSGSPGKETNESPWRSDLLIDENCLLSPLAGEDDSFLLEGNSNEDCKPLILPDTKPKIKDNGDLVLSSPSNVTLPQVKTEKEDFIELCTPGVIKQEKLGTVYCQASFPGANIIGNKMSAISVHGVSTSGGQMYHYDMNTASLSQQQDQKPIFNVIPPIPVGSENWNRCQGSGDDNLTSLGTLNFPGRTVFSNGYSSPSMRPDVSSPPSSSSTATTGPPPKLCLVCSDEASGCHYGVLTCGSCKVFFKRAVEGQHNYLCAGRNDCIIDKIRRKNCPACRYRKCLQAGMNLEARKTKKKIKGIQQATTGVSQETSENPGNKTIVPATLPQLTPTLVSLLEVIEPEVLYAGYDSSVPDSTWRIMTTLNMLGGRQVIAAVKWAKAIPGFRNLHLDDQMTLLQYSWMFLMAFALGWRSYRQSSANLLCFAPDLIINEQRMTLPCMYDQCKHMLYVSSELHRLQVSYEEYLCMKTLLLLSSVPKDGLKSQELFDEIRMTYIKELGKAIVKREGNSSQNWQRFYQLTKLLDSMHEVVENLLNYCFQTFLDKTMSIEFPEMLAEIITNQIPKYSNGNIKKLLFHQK

Row | Structure (SMILES) | outcome [1] | Potency [2] | outcome [3] | Potency [4] | Potency [5] | Potency [6] | outcome [7] | outcome [8] | outcome [9] | outcome [10] | outcome [11] | outcome [12] | outcome [13] | outcome [14] | outcome [15] | outcome [16] | outcome [17] | outcome [18] | Potency [19] | Potency [20]
1 | COC(=O)c1cc(C(=O)OC)cc(S(=O)(=O)O)c1 | inactive | inactive | inactive | inactive | inactive | inactive | inactive | inactive | inactive | inactive | inactive | inactive | inactive | inactive | inactive | inactive | inactive | inactive | inactive | –
2 | NC(=O)Nc1ccccc1 | inactive | inactive | inactive | inactive | inactive | inactive | inactive | inactive | inactive | inactive | inactive | inactive | inactive | inactive | inactive | inactive | inactive | inactive | inactive | –
3 | N=c1nc(N2CCCCC2)cc(N)n1O | inactive | inactive | inactive | inactive | inactive | inactive | inactive | inactive | inactive | inactive | inactive | inactive | inactive | inactive | inactive | inactive | inactive | inactive | – | inactive
4 | O=C(CCCN1CCN(c2ccccn2)CC1)c1ccc(F)cc1 | inactive | inactive | inactive | inactive | inactive | inactive | inactive | inactive | inactive | inactive | inactive | inactive | inactive | inactive | – | inactive | inactive | inactive | – | –
5 | CC1=CC(C)C(C=O)CC1 (stereo not given) | inactive | inactive | inactive | inactive | inactive | inactive | inactive | inactive | inactive | inactive | inactive | inactive | inactive | inactive | inactive | inactive | inactive | inactive | inactive | inactive
6 | OCCOc1ccc(OCCO)cc1 | inactive | inactive | inactive | inactive | inactive | 1.56 µM (active) | inactive | inactive | inactive | inactive | inactive | inactive | inactive | inactive | inactive | inactive | inactive | inactive | inactive | inactive
7 | OC[C@]1(O)OC[C@@H](O)[C@H](O)[C@@H]1O | inactive | inactive | inactive | inactive | inactive | inactive | inactive | inactive | inactive | inactive | inactive | inactive | inactive | inactive | inactive | inactive | inactive | inactive | – | –
8 | O=c1cc(CO)occ1O | inactive | inactive | inactive | inactive | inactive | inactive | inactive | inactive | inactive | inactive | inactive | inactive | inactive | inactive | inactive | – | inactive | inactive | – | inactive
9 | CCn1ccnc1CC1COc2ccccc2O1 (stereo not given) | inactive | inactive | inactive | inactive | inactive | inactive | inactive | inactive | inactive | inactive | inactive | inactive | inactive | inactive | inactive | inactive | inactive | inactive | inactive | –
10 | Oc1ccc(C2CNCCc3c2cc(O)c(O)c3Cl)cc1 (stereo not given) | inactive | inactive | inactive | inactive | inactive | inactive | inactive | inactive | inactive | inactive | inactive | inactive | inactive | inactive | inactive | inactive | inactive | inactive | inactive | inactive
11 | CC(C)(O)C#CC(C)(C)O | inactive | inactive | inactive | inactive | inactive | inactive | inactive | inactive | inactive | inactive | inactive | inactive | inactive | inactive | inactive | inactive | inactive | inactive | – | –
12 | CCN1CCC[C@H]1CNC(=O)c1cc(S(N)(=O)=O)ccc1OC | inactive | inactive | inactive | inactive | inactive | inactive | inactive | inactive | inactive | inactive | inactive | inactive | inactive | inactive | inactive | inactive | inactive | inactive | – | –
13 | O=C1CCCC(=O)C1 | inactive | inactive | inactive | inactive | inactive | inactive | inactive | inactive | inactive | inactive | inactive | inactive | inactive | inactive | inactive | inactive | inactive | inactive | inactive | inactive
